Sampled rows, rich in hits. Any-hit rate of the full collection: about 10%.
G9a block = blocks human histone lysine methyltransferase G9a. 350,000 compounds, 8.8% hits. AID 504332. G9a H3K9 monomethylation, AlphaScreen, 2 h. Potency, µM (top dose mostly 102 µM), inactives show top-dose activity, negative = inhibition, usual class: inhibitors. Q96KQ7; further: on the % scale 0 is the no-effect control and ±100 the full control effect; nearly all actives have a fitted effect of over 75% in size
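Signal arises when biotinylated H3K9 peptide, once monomethylated, bridges streptavidin donor and antibody-captured acceptor beads. Enzyme at 20 nM was preincubated 15 min with test compounds; peptide 500 nM and SAM 20 uM then reacted for 2 h.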
JMJD2A Tudor inh = inhibitors of human JMJD2A Tudor domain | O75164 | AlphaScreen JMJD2A-Tudor / H3K4me3 peptide binding | Potency, µM (top dose mostly 114 µM), inactives show at the highest dose activity change, negative = inhibition, most hits filed as inhibitors | 390,000 compounds, 4.4% hits | AID 504339; further: on the % scale 0 is the no-effect control and ±100 the full control effect; nearly all actives have a fitted effect of over 50% in size
BAZ2B block = BAZ2B (human) inhibition; AlphaScreen BAZ2B-H3K14Ac peptide displacement; Potency, µM (top dose mostly 114 µM), for inactives: at the top dose activity change, negative = inhibition, hits mostly inhibitors; 360,000 compounds, 4.4% hits; AID 504333; further: on the % scale 0 is the no-effect control and ±100 the full control effect; nearly all actives have a fitted effect of over 60% in size
Target sequence (Q9UIF8 whole entry, looked up): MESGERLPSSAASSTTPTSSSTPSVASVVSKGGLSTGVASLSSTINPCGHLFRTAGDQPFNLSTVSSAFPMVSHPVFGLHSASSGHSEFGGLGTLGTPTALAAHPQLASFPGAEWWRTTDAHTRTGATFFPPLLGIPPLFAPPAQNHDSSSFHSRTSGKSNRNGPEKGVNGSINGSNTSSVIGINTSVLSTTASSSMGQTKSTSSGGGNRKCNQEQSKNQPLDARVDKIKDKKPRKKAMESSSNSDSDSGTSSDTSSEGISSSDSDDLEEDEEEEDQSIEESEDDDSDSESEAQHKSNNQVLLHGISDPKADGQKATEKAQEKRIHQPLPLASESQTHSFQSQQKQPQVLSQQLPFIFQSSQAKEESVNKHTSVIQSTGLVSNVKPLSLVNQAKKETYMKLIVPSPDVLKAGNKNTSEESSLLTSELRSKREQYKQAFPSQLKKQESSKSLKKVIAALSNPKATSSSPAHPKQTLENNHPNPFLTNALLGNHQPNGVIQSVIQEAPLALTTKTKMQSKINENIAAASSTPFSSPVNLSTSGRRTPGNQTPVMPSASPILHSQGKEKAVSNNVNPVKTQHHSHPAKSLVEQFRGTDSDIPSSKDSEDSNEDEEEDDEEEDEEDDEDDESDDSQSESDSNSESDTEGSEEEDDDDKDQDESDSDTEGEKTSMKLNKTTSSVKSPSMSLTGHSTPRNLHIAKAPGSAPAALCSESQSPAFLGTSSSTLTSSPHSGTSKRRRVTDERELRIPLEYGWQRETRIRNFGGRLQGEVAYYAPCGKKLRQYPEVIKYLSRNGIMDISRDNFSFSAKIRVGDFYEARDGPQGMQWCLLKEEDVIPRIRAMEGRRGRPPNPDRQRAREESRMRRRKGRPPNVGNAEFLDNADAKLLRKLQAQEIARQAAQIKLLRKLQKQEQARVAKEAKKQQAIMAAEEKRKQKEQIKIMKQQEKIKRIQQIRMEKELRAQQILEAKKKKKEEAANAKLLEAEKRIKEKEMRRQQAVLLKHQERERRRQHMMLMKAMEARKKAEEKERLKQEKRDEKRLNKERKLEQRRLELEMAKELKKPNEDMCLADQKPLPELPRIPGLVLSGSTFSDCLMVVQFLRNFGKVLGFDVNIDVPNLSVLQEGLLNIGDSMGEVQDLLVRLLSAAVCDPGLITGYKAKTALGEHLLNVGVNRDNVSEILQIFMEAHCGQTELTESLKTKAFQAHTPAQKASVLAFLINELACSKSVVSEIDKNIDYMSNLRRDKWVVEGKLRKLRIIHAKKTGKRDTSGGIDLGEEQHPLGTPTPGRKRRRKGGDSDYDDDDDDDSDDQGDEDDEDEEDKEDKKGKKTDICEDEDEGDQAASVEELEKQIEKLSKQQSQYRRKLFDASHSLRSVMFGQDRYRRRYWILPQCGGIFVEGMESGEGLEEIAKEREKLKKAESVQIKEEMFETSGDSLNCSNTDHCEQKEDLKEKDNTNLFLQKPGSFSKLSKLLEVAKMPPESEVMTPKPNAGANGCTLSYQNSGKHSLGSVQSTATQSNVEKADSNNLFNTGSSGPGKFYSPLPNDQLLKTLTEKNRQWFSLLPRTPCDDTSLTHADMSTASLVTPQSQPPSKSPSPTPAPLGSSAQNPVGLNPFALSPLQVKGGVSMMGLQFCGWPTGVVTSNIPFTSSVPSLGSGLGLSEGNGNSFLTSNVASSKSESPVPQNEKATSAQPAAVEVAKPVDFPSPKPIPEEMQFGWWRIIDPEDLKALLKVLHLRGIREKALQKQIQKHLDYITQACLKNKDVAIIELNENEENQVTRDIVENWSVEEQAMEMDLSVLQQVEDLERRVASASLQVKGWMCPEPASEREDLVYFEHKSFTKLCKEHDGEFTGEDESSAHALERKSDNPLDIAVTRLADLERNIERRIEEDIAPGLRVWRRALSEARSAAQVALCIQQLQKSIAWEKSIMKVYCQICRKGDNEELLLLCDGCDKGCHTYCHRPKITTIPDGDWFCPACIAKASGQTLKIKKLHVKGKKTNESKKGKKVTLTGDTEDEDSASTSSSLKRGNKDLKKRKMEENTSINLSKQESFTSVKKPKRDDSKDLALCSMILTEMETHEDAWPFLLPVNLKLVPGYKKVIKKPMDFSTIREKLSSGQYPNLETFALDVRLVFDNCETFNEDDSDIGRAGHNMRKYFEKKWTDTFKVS
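BAZ2B (50 nM) with biotin-H3(5-23)K14Ac peptide (50 nM) in PBS pH 7.4, 0.01% Tween-20, preformed 30 min, then compound 30 min at room temperature; top concentration 110uM. AlphaScreen streptavidin donor/nickel chelate acceptor beads (10 ug/mL final), 20 min dark, signal read.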
HP1b binding inh = inhibitors of HP1-beta chromodomain binding to methylated histone tails; 390,000 compounds, 0.56% hits; Potency, µM (highest dose often 114 µM), for the others: at the highest dose activity change, negative = inhibition, usual class: inhibitors; AlphaScreen HP1-beta / biotin-H3K9me3 peptide binding; AID 540317; further: nearly all actives have a fitted effect of over 70% in size
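AlphaScreen: HP1-beta (50 nM) preformed 30 min with biotin-H3(1-18)K9me3 peptide (50 nM) in PBS pH 7.4, 0.01% Tween-20. Compound added for 30 min at RT, then streptavidin donor/nickel chelate acceptor beads (10 ug/mL) for 30 min.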
GLS inhibitor = glutaminase GLS (human) inhibition; O94925; GLS enzymatic activity, qHTS titration; Potency, µM (top dose mostly 45.5 µM), for inactives: top-dose activity change, negative = inhibition, most hits filed as inhibitors; 410,000 compounds, 0.21% hits; further: on the % scale 0 is the no-effect control and ±100 the full control effect
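Human kidney-isoform GLS in 45 mM KH2PO4 pH 8.2, 0.02% Tween-20, with compound, started with 1mM L-Glutamine (added stock). Glutamate oxidase/HRP/Amplex red coupled fluorescence read at start and after 30 min at RT.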
Starred values were filed as active, the others as inactive; ? = inconclusive; . = no result given; [ ] = another dose, or the depositor's remark. The call rests on the fitted dose curve; in most records, active means well fitted curve in the direction sought with a large enough effect; inconclusive means small, poorly fitted or top-dose-only effect, or another doubt; inactive means no such curve, though single readings can be large; an effect the other way counts as inactive or inconclusive. Potency means the concentration at half of the fitted maximal effect.

SMILES | G9a block | JMJD2A Tudor inh | BAZ2B block | HP1b binding inh | GLS inhibitor
COC(=O)C1=C[C@@H](C(=O)OC)[C@@H]2C3=C(C(=O)[C@@]2(C)NC(=O)c2ccccc2)[C@H](C)[C@@H]2C(=O)N(c4ccccc4)C(=O)[C@@H]2[C@@H]3C1 | . | -22% | . | 27% | .
CN(C)c1ccc(/C=C/C(=O)c2ccccc2O)cc1 | 8.9µM* | 10µM* | . | 13µM* | 55%
C/C=C/c1ccc(OC(C)=O)c(OC)c1 | -7% | -17% | 6% | 14% | -2%
Cc1ccc(C(C)C)c(OCC(=O)c2c(O)c3ccccc3oc2=O)c1 | . | 45µM* | . | -1% | 12%
Cc1ccccc1NC(=O)c1sc2nc(N3CCOCC3)c3c(c2c1N)CC(C)(C)OC3 | ? | -4% | -6% | 46% | -20%
O=C(c1cccn1-c1nnc(N2CCCC2)s1)N1CCN(c2ccccc2)CC1 | -3%[59 µM] | -13% | -9% | 17% | 2%
CC(=O)N1CCn2c3c(c4cc(C)ccc42)CCCC31 (stereo unspecified) | -10%[12.7 µM] | -33% | 35µM* | -19% | 16%
Cc1ccccc1CN1CCCOCCS1(=O)=O | . | -5% | -5%[57.1 µM] | 56% | -3%
CCCC(=O)Nc1ccc(Cl)c(NC(=S)NC(=O)c2ccco2)c1 | 50µM* | -21% | -4% | 26% | -7%
O=C(NCCc1ccccc1)c1ccc(CSc2nc3ccncc3n2Cc2ccccc2)cc1 | -9%[59 µM] | -5% | -1% | 44% | -6%
CCOc1cc(N2CCOCC2)c(OCC)cc1NC(=O)c1ccc2ccccc2n1 | 18µM* | 22µM* | 16µM* | ? | 0%
COc1cc(/C=N/N2CCN(Cc3ccc(Cl)cc3)CC2)ccc1OC(C)=O | . | 45µM* | 56µM* | ? | 0%
CCCNC(=O)C1(C)CCN(C(=O)c2cccnc2Oc2ccccc2)C1 (stereo unspecified) | . | . | . | . | -1%
CC(C)c1ccc2oc(-c3cc(NC(=O)c4cccnc4)ccc3Cl)nc2c1 | ? | -33% | -38% | 14% | -3%
CCCc1nnc(NS(=O)(=O)c2ccc(OC)cc2)s1 | 45µM* | -9% | -22% | 15% | 6%
Cc1c(C(=O)O)cnc2c([N+](=O)[O-])cnn12 | 56µM* | 8.9µM* | -26% | -1% | ?
Cn1cccc1C(=O)N1CCC2(CCCN(C(=O)Nc3cccc(C#N)c3)C2)CC1 | -8%[12.7 µM] | . | . | . | .
CCCN(C(=O)c1ccc(N2CCCC2=O)cc1)c1c(N)n(Cc2ccccc2)c(=O)[nH]c1=O | -33%[59 µM] | -8% | 10% | 21% | -3%
CSc1nncc(/C(C)=N\Nc2ccccc2C)n1 | 2.5µM* | -29% | -2% | -21% | -4%
NC(=O)[C@@H]1CCCN1 | 14%[59 µM] | . | . | . | .
CCN(CC)C(=O)C1=C(C)Nc2nc3ccccc3n2C1c1cccc(Cl)c1 (stereo unspecified) | -23%[59 µM] | -16% | 0% | 25% | 10%
COc1ccc2nc(-c3ccco3)c(-c3ccco3)nc2c1 | ? | ? | 50µM* | -19% | 6%
CCCCCCCCC#CCC#CCC#CCCCC(=O)O | 21%[59 µM] | . | . | . | .
NC(=O)CC(NC(=O)Cc1ccc(Br)cc1)c1ccc(NCc2ccccn2)c([N+](=O)[O-])c1 (stereo unspecified) | -108%[59 µM] | ? | 79µM* | 1% | 6%
CC(=O)Nc1ccc(CN2CCN(C3CCCC3)C(CCO)C2)cc1 (stereo unspecified) | . | -8% | 5% | 15% | -1%
CC(C)N1CCC1(C)C(=O)Nc1nc2ccccc2[nH]1 (stereo unspecified) | . | . | . | . | 21%
Cc1ccc2c(c1)c1ccc3c(c1n2C)C(=O)C=CC3=O | 1.6µM* | 6.3µM* | 10µM* | 3.2µM* | -21%
O=CN1CCN(C(=S)NC(=O)c2ccc(Cl)cc2)CC1 | 45µM* | 1% | -15% | 53% | 16%
CCn1cc(C(=O)NCc2ccc(C)cc2)c(=O)c2cc(S(=O)(=O)N3CCCCCC3)ccc21 | -14%[59 µM] | -28% | 1% | -8% | ?
CC(=O)c1ccc(NS(=O)(=O)c2cccc3cccnc23)cc1 | . | . | . | . | 0%
